Assay outcomes as filed in PubChem BioAssay.
Beta apoptosis: blocks beta cell apoptosis; INS-1E cytokine-induced death, ATP luminescence, 48 h; percent of positive-control rescue, neutral wells zero; protection from apoptosis, % (test concentration not listed); actives 0.8% (n = 300,000);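 active means Every replicate reaches about 75%, or at least half do and their mean reaches it too, limit read from the data; inconclusive means At least half of replicates reach the limit but their mean does not; inactive means Under half of replicates reach the limit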;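 further: 0% = cytokine-treated negative control wells and 100% = positive control rescue; higher means more ATP so stronger rescue from cytokine killing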
697 NFkB inh: lowers PMA/ionomycin-induced NF-kB signal in 697 B cells. AID 435022. inhibition, % at 4 µM. actives 0.33% (n = 330,000). 697 B-cell NF-kB luciferase reporter, 16 h; in the data active means inhibition above about 35%
Jurkat NFkB inh: inhibitors of the PMA/ionomycin-induced NF-kB reporter in Jurkat cells | PMA/ionomycin-induced NF-kB luciferase reporter, luminescence | inhibition, % at 4 µM | actives 0.53% (n = 330,000); in the data active means inhibition above about 50%
Shn3 inh set2: Schnurri-3 reporter inhibition in Clone20 osteoblasts | Clone20 osteoblast Shn3 3'UTR firefly luciferase, 24 h | inhibition, % at 12.5 µM | actives 0.52% (n = 360,000) | AID 588674;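 active means mean inhibition of at least 75% with every replicate also reaching 75%; inconclusive means mean inhibition at least 75% but some replicate below; inactive means mean inhibition below 75%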;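 further: 0% = median of neutral control wells and 100% = pilot-screen positive control compound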
Calb FLC: affects C. albicans growth with fluconazole; C. albicans CaCi-2 (fluconazole-resistant clinical isolate) + fluconazole, Alamar Blue growth, 48 h; growth inhibition, % (concentration not given with the values); actives 0.57% (n = 300,000);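 active means growth inhibition above about 58% in most replicates, limit read from the data, passing the limit was not always enough; inconclusive means exactly half the replicates above a set limit; inactive means most replicates below a set limit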;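 further: all wells also contain fluconazole at 8 µg/ml as a sub-toxic cotreatment; 0% = median of DMSO wells and 100% = median of geldanamycin control wells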
Numbers without * were called inactive; ? = inconclusive; · = no result given. Most compounds without a hit are left out; they make up all but 2% or so of the library.

SMILES | Beta apoptosis | 697 NFkB inh | Jurkat NFkB inh | Shn3 inh set2 | Calb FLC
Cc1ccccc1CC(=O)Nc1ccc(S(=O)(=O)N2CCOCC2)cc1 | -6 | -16 | -2 | -14 | ·
COC(=O)CS(=O)(=O)c1nnc([C@H](Cc2ccccc2)NC(=O)OC(C)(C)C)o1 | 35 | -11 | 30 | 96* | 13
O=C1C(Cl)=C(NCCc2ccccc2)C(=O)c2ccccc21 | · | · | · | 28 | ·
CC1=C(CC(=O)c2ccc(Cl)cc2)C(=O)c2ccccc2C1=O | 99* | -63 | -53 | -3 | 18
O=C(NC(=S)NNC(=O)c1cc2ccccc2cc1O)c1ccco1 | 30 | -63 | -10 | 10 | 83*
COc1cc(/C=C/C(=O)c2ccc3c(c2)OCCO3)cc(Br)c1OCC(=O)N(C)C | -13 | -47 | 47 | 92* | 2
Cn1cccc1/C=N/NC(=O)c1ccn[nH]1 | -5 | -3 | 1 | 10 | 3
CN1CCN(C(=O)c2ccccc2NC(=O)c2cccc(Cl)c2)CC1 | 0 | 18 | -5 | 1 | 1
COc1cccc(C(=O)OCC(=O)c2ccc(Br)s2)c1OC | 15 | -20 | -5 | -34 | ·
CCOC(=O)C(=NC(C)CC)NNc1cccc(C(F)(F)F)c1 (configuration not stated) | -6 | 5 | 2 | -1 | -5
O=C(Nc1ccc(C(F)(F)F)cc1)C1CCN(S(=O)(=O)c2ccc(N3CCCC3=O)cc2)CC1 | 101* | 15 | 46 | 78 | 5
CCOc1ccc(OCc2ccc(C(=O)N/N=C(\C)c3ccccn3)cc2)cc1 | 102* | · | · | 92* | ?
COc1cccc(CN2C(=O)C3(C(C#N)=C(N)OC4=C3C(=O)CCC4)c3ccccc32)c1 (configuration not stated) | · | 1 | 16 | 16 | 91*
O=C(NCCNC(=O)C(c1ccccc1)c1ccccc1)c1ccco1 | · | 2 | 0 | -11 | 111*
CC(=O)n1cc(N(C(=O)CCl)c2ccc([N+](=O)[O-])cc2)c2ccccc21 | 0 | -12 | -4 | · | 57
Nc1ncnc2c(C3OC(CO)C(O)C3O)c[nH]c12 (configuration not stated) | · | · | · | 93* | ·
COC(=O)c1ccc(C)c(NS(=O)(=O)c2ccc(OC)cc2)c1 | 42 | 13 | 36 | 3 | 2
Cc1ccc(OCC(O)CN2CCOCC2)c(C)c1 (configuration not stated) | 0 | 11 | -29 | -12 | -5
COC(=O)C1C=CC(OC2OC(COC(C)=O)C(OC(C)=O)C(OC(C)=O)C2OC(C)=O)n2c(=O)n(-c3ccccc3)c(=O)n21 (configuration not stated) | · | · | · | 97* | ·
COc1ccc(NC(=O)O/N=C/c2c(C)nn(C(C)(C)C)c2C)cc1 | 4 | -68 | -100 | -36 | 7
O=C(NCC(c1ccco1)N1CCCC1)c1ccc(Cl)c(S(=O)(=O)N2CCc3ccccc32)c1 (configuration not stated) | 75* | -16 | 48 | 78 | ·
C/C(=N/NC(=O)c1cccs1)c1c(C)[nH]n(-c2nc3ccccc3s2)c1=O | 79* | -79 | -23 | -33 | ?
Cc1nc(SCC(=O)c2cc(C)n(C3CC3)c2C)c2ccccc2n1 | · | · | · | 47 | ·
COc1ccc2c(c1OC)C(=O)OC2C1c2c(cc3c(c2OC)OCO3)CCN1C (configuration not stated) | -7 | 19 | 1 | 0 | 3
COc1ccc(-c2nn(-c3ccccc3)cc2C(=O)OCC(=O)c2ccc(C)c([N+](=O)[O-])c2)cc1 | 101* | 5 | 7 | 1 | 3
SMILES | Beta apoptosis | 697 NFkB inh | Jurkat NFkB inh | Shn3 inh set2 | Calb FLC
CC(=O)N1CCc2cc(S(=O)(=O)NCCC3=CCCCC3)ccc21 | 87* | -23 | 25 | 71 | -4
CCCC(=O)NC(c1ccccc1)c1c(O)ccc2ccccc12 (configuration not stated) | -7 | 8 | 0 | 0 | 20
C[C@H](CO)N1C[C@H](C)[C@@H](CN(C)C(=O)Nc2ccc(F)cc2)Oc2cc(Br)ccc2S1(=O)=O | · | · | · | -7 | ·
CC1CCN(S(=O)(=O)c2ccc3c(c2)NC(=O)CS3)CC1 | 1 | 14 | 3 | 6 | 1
O=C(NCc1cccnc1)c1ccc(-c2cccc(Cl)c2Cl)o1 | 0 | 1 | 16 | -20 | 61*
O=C(NCc1cc([N+](=O)[O-])ccc1O)c1cccnc1Sc1ccc(Cl)cc1 | 10 | 13 | 17 | 12 | ?
Cc1cccc(NC(=O)C2CCCN2S(=O)(=O)c2ccc(Cl)cc2)n1 (configuration not stated) | 6 | -1 | 0 | 13 | -10
Cc1ccccc1OCC(=O)N/N=C/c1ccc([N+](=O)[O-])o1 | 7 | -1 | 6 | -13 | 30
O=c1[nH]c(=O)n(Cc2ccccc2)c2c1C(C(F)(F)F)(C(F)(F)F)N=C(c1ccco1)N2 | 18 | -3 | 0 | 6 | 67
C=C1[C@@H](O)[C@@H]2O[C@]3(CC[C@H](/C=C/[C@@H](C)[C@@H]4CC(C)=CC5(O[C@H](C[C@@](C)(O)C(=O)OC)CC[C@H]5O)O4)O3)CC[C@H]2O[C@@H]1[C@@H](O)C[C@H](C)[C@H]1OC2(CCCCO2)CC[C@H]1C (some centres not stated) | 108* | -13 | -5 | · | ·
OC(c1cc(-c2ccc(Cl)cc2)nc2ccccc12)C1CCCCN1 (configuration not stated) | 121* | · | · | 10 | 94*
CCN(c1cccc(C)c1)S(=O)(=O)c1ccc(-c2ccc(=O)[nH]n2)o1 | · | -22 | -10 | -3 | 28
O=C(CC1SC(N2CCCCC2)=NC1=O)Nc1cccc(C(=O)Nc2ncccc2O)c1 (configuration not stated) | 2 | -16 | 4 | -15 | 0
COc1cc(C#Cc2c(-c3cncn3C)n(C)c3ccc(-c4ccc(OC)nc4)cc23)cc(OC)c1 | 18 | 3 | 14 | 94* | ·
C/C(=N\NC(=O)c1ccccc1OCc1ccc(F)cc1)c1ccccn1 | 94* | -80 | 37 | 93* | ·
Cc1ccc(C(C)C)c(OCC(O)CN2CCc3ccccc3C2)c1 (configuration not stated) | 98* | -14 | 0 | 61 | 21
C[C@@H]1CN([C@H](C)CO)C(=O)CCCn2nncc2CO[C@H]1CN(C)Cc1ccccc1 | · | · | · | -1 | ·
O=C(/C=C/c1ccccc1)c1ccc2c(c1)OCO2 | 0 | -25 | -43 | -37 | 1
Cc1ccc(CN2CCC(C)(Oc3cccc(Cl)c3)C2)cc1 (configuration not stated) | · | · | · | -3 | ·
CCCCn1c(=N)n(CC(=O)c2ccc(Br)s2)c2ccccc21 | 83* | -12 | 12 | 58 | 3
O=C(CSc1nnc2ccc(-c3ccccn3)nn12)Nc1ccc(F)cc1F | -6 | 13 | 6 | -2 | 0
COc1ccc(-c2nc3ccc(C)cn3c2NCc2ccccc2)cc1SC1CCCCC1 | 99* | 2 | 10 | 98* | 8
CCOC(=O)c1c(NC(=O)c2nn(CC)cc2Br)sc2c1CCCCC2 | 7 | 6 | -9 | 32 | 2
c1ccc(-c2csc3ncnc(NCCCN4CCOCC4)c23)cc1 | -13 | -6 | 18 | 60 | 1
